Results taken from PubChem BioAssay (NCATS).
Inconclusive results are not listed. Active and inactive are the calls of the source. Calls come from the whole dose curve.

Assay: qHTS for inhibitors of Rabies Virus screened against the NCATS CANVASS Library (AID 1347402)
Settings: Rabies virus infection cell assay; series mostly up to 45.9 µM

Compound | outcome
C[C@@H]1O[C@@H](OC[C@H]2O[C@@H](Oc3c(-c4ccc(O)c(O)c4)oc4cc(O)cc(O)c4c3=O)[C@H](O)[C@@H](O)[C@@H]2O)[C@H](O)[C@H](O)[C@H]1O | inactive
COc1ccc2[nH]cc(CCNC(C)=O)c2c1 | inactive
COC(=O)[C@@H]1[C@H]2C[C@H]3c4[nH]c5ccccc5c4CCN3C[C@@H]2CC[C@@H]1O | inactive
O=C(O)c1cc(O)c(O)c(O)c1 | inactive
CN1CCC[C@@H]1c1cccnc1 | inactive
